# According to PubChem BioAssay (Tox21):
# Where “and” joins values, the source holds several entries; their conditions need not be identical. Identical values can stand only once. Results filed as inconclusive are left out. A call without a number means that no potency is given here. Some compounds were tested as several samples or in several runs, with calls that do not always agree. Calls of active or inactive are those of the source. Unless noted, the call rests on the fitted dose curve; in most records, active means well fitted curve in the direction sought with a large enough effect in the repeat runs; inconclusive means weak or mixed curves; inactive means no such curve, though single readings can be large; an effect the other way counts as inactive or inconclusive.
# Legend:
# [1] = qHTS assay to identify small molecule agonists of the hypoxia (HIF-1) signaling pathway - cell viability counter screen (AID 1224844; calls by dose curve; further: nearly all actives have a fitted effect of over 50% in size)
# Summary of the method: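 Multiplexed with the HRE beta-lactamase assay, this viability read used CellTiter-Glo luminescence (30 min, RT) on HRE-bla ME-180 cells treated 17 hrs with compounds in 0.5% dialyzed FBS medium.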
# [2] = qHTS assay to identify small molecule agonists of H2AX (AID 1224845; active means well fitted activation curve with a large enough effect in the signal ratio in the repeat runs, not every such curve was filed as active; the % refers to the signal ratio)
# Summary of the method: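 Phospho-H2AX Ser139 measured by HTRF (ex 320 nm; em 665 and 620 nm) after 24 hr antibody incubation. Compounds, 15 concentrations, 0.76% DMSO, were applied to CHO-K1 cells for 3hr at 37C before lysis.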
# [3] = qHTS assay to identify small molecule agonists of H2AX - cell viability counter screen (AID 1224847; calls by dose curve; further: nearly all actives have a fitted effect of over 30% in size; further: potency means the concentration at half of the fitted maximal effect)
# Summary of the method: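 After overnight plating of 1000 CHO-K1 cells per well, a 15-concentration compound series was applied for 3 hr at 37C. Luminescence from CellTiter-Glo, read following 30 min at room temperature, reflected cell viability.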
# [4] = qHTS assay to identify small molecule antagonists of the estrogen related receptor (ERR) signaling pathway from Tox21 library (AID 1224848); further: nearly all actives have a fitted effect of over 50% in size
# Summary of the method: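 Reading was by luminescence 30 min after ONE-Glo addition. Before that, ERR cells at 2,000 per well had rested 6 h at 37 C/5% CO2 and then received pin-tooled compounds in DMSO for 18 h at 37 C.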
# [5] = qHTS assay to identify small molecule agonists of the estrogen related receptor (ERR) signaling pathway from Tox21 library (AID 1224849; calls by dose curve; further: nearly all actives have a fitted effect of over 15% in size); conditions: ERR reporter cell line, ONE-Glo luciferase, 18 h
# Summary of the method: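 Six hours post-seeding at 37 C/5% CO2, ERR cells receive DMSO-solubilised compounds; after 18 h at 37 C, ONE-Glo reagent is applied and luminescence recorded.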
# [6] = qHTS RealTime-Glo MT Cell Viability Assay in HepG2 cells - 24 hour (AID 1224867); further: nearly all actives have a fitted effect of over 50% in size
# Summary of the method: (§1)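 HepG2 cells (600/well) were dispensed with RealTime-Glo reagents, incubated 5 h at 37 °C, then treated with compounds in DMSO for up to 40 h. Nonlytic NanoLuc luminescence reflecting viable cells was read at each stated time point.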
# [7] = qHTS RealTime-Glo MT Cell Viability Assay in HEK293 cells - 32 hour (AID 1224868); further: nearly all actives have a fitted effect of over 50% in size; further: potency means the concentration at half of the fitted maximal effect
# Summary of the method: (§2)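 HEK293 cells seeded with NanoLuc/prosubstrate reagent, rested 5 h at 37 C, then dosed and kept at 37 C up to 40 h. Nonlytic real-time luminescence from viable cells read at 0, 8, 16, 24, 32 and 40 h.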
# [8] = A CellTox Green Cytotoxicity Assay to monitor cytotoxicity in HEK293 cells - 0 hour (AID 1224869); further: nearly all actives have a fitted effect of over 50% in size; further: potency means the concentration at half of the fitted maximal effect
# Summary of the method: (§3)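 Seeding of HEK293 cells together with cytotoxicity dye preceded a 5 h incubation at 37 C/5% CO2. Test compounds in DMSO were then added and fluorescence monitored across 40 h.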
# [9] = qHTS RealTime-Glo MT Cell Viability Assay in HepG2 cells - 40 hour (AID 1224870); further: nearly all actives have a fitted effect of over 50% in size
# Summary of the method: (§4)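 Real-time viability: cells seeded at 600 per well together with NanoLuc and cell-permeant prosubstrate, compounds added after 5 h incubation. Luminescence tracked at 0, 8, 16, 24, 32 and 40 h of exposure.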
# [10] = qHTS RealTime-Glo MT Cell Viability Assay in HEK293 cells - 16 hour (AID 1224872)
# Summary of the method: as §2
# [11] = qHTS RealTime-Glo MT Cell Viability Assay in HepG2 cells - 8 hour (AID 1224873); further: nearly all actives have a fitted effect of over 55% in size
# Summary of the method: as §4
# [12] = qHTS RealTime-Glo MT Cell Viability Assay in HEK293 cells - 40 hour (AID 1224874); conditions: RealTime-Glo luminescence; max response: stronger effect = lower value; further: nearly all actives have a fitted effect of over 50% in size; further: potency means the concentration at half of the fitted maximal effect
# Summary of the method: (§5)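 Tox21 screen in HEK293 using RealTime-Glo MT chemistry, with cells and reagent co-dispensed. Luminescence proportional to viable cell number was captured at intervals during 40 h compound exposure at 37 C.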
# [13] = A CellTox Green Cytotoxicity Assay to monitor cytotoxicity in HEK293 cells - 24 hour (AID 1224875); further: nearly all actives have a fitted effect of over 45% in size; further: potency means the concentration at half of the fitted maximal effect
# Summary of the method: as §3
# [14] = qHTS RealTime-Glo MT Cell Viability Assay in HepG2 cells - 32 hour (AID 1224877); further: nearly all actives have a fitted effect of over 55% in size
# Summary of the method: as §1
# [15] = A CellTox Green Cytotoxicity Assay to monitor cytotoxicity in HepG2 cells - 24 hour (AID 1224878); further: nearly all actives have a fitted effect of over 45% in size; further: potency means the concentration at half of the fitted maximal effect
# Summary of the method: (§6)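 Nonlytic assay: viable cells exclude the dye, so fluorescence scales with cell death. HepG2 at 600 cells/well, compounds added after 5 h, signal read across 40 h.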
# [16] = A CellTox Green Cytotoxicity Assay to monitor cytotoxicity in HepG2 cells - 40 hour (AID 1224879); further: nearly all actives have a fitted effect of over 40% in size; further: potency means the concentration at half of the fitted maximal effect
# Summary of the method: as §6
# [17] = qHTS RealTime-Glo MT Cell Viability Assay in HEK293 cells - 0 hour (AID 1224880); further: top concentration of the series differs between compounds; nearly all actives have a fitted effect of over 45% in size
# Summary of the method: as §5
# [18] = A CellTox Green Cytotoxicity Assay to monitor cytotoxicity in HepG2 cells - 16 hour (AID 1224876); further: nearly all actives have a fitted effect of over 45% in size; further: potency means the concentration at half of the fitted maximal effect
# Summary of the method: as §6
# [19] = A CellTox Green Cytotoxicity Assay to monitor cytotoxicity in HEK293 cells - 40 hour (AID 1224871); further: nearly all actives have a fitted effect of over 45% in size; further: potency means the concentration at half of the fitted maximal effect
# Summary of the method: as §3
compound,measurement,setting,value
CC(C(=O)O)c1cccc(C(=O)c2ccccc2)c1 (stereo not given),Potency,[1],inactive
same,outcome,[2],inactive
same,Potency,[3],inactive
same,Potency,[4],inactive
same,"activity change, positive = activation",[5]; at 42.5 µM (top of the series),0.181% (inactive)
same,"activity change, positive = activation",[5]; at 92.4 µM (top of the series),2.6% (inactive)
same,Potency,[6],inactive
same,Potency,[7],inactive
same,Potency,[8],inactive
same,Potency,[9],inactive
same,Potency,[10],inactive
same,Potency,[11],inactive
same,max response,[12],9.55% (inactive) and 2.14% (inactive)
same,Potency,[13],inactive
same,Potency,[14],inactive
same,Potency,[15],inactive
same,Potency,[16],inactive
same,Potency,[17],inactive
Nc1ncnc2nc[nH]c12,Potency,[1],inactive
same,outcome,[2],inactive
same,Potency,[4],inactive
same,"activity change, positive = activation",[5]; at 92.4 µM (top of the series),111% (active)
same,Potency,[6],inactive
same,Potency,[7],inactive
same,Potency,[8],inactive
same,Potency,[9],inactive
same,Potency,[10],inactive
same,Potency,[11],inactive
same,max response,[12],0.881% (inactive) and 2.65% (inactive)
same,Potency,[13],inactive
same,Potency,[18],inactive
same,Potency,[14],inactive
same,Potency,[15],inactive
same,Potency,[16],inactive
O=C(Nc1ccc([N+](=O)[O-])cc1Cl)c1cc(Cl)ccc1O,outcome,[2],inactive
same,Potency,[3],2.84 µM (active)
same,Potency,[6],inactive
same,Potency,[7],3.47 µM (active) and 928 nM (active)
same,Potency,[8],inactive
same,Potency,[11],inactive
same,Potency,[12],2.19 µM (active) and 827 nM (active)
same,Potency,[13],inactive
same,Potency,[18],inactive and 29.3 nM (active)
same,Potency,[15],5.49 µM (active)
same,cytotoxicity,[15],38% [at 15.8 µM] (inactive)
same,Potency,[16],4.9 µM (active) and 2.33 µM (active)
Cc1cc2nc3c(=O)[nH]c(=O)nc-3n(C[C@H](O)[C@H](O)[C@H](O)CO)c2cc1C,Potency,[1],inactive
same,outcome,[2],inactive
same,Potency,[3],inactive
same,Potency,[6],inactive
same,Potency,[7],inactive
same,Potency,[8],43.2 µM (active) and 40.5 µM (active) and 11.7 µM (active)
same,Potency,[9],inactive
same,Potency,[19],43.2 µM (active) and 40.5 µM (active) and 10.4 µM (active)
same,Potency,[10],inactive
same,Potency,[11],inactive
same,max response,[12],-7.07% (inactive) and -0.427% (inactive) and -0.0783% (inactive)
same,Potency,[13],48.5 µM (active) and 40.5 µM (active) and 11.7 µM (active)
same,Potency,[14],inactive
same,Potency,[15],43.2 µM (active) and 40.5 µM (active) and 11.7 µM (active)
same,Potency,[16],43.2 µM (active) and 40.5 µM (active) and 11.7 µM (active)
same,Potency,[17],inactive
CC(CCC(=O)O)(c1ccc(O)cc1)c1ccc(O)cc1,Potency,[1],inactive
same,outcome,[2],inactive
same,Potency,[3],inactive
same,Potency,[4],inactive
same,"activity change, positive = activation",[5]; at 92.4 µM (top of the series),1.54% (inactive) and 1.03% (inactive)
same,Potency,[6],inactive
same,Potency,[7],inactive
same,Potency,[8],inactive
same,Potency,[9],inactive
same,Potency,[19],inactive
same,Potency,[10],inactive
same,Potency,[11],inactive
same,max response,[12],-1.02% (inactive) and 0.133% (inactive)
same,Potency,[13],inactive
same,Potency,[14],inactive
same,Potency,[15],inactive
same,Potency,[16],inactive
same,Potency,[17],inactive
